Legend:
Assay in all cases: log2 ratio of Biotin-Ahx-Ub-VS probe labelling (fragment/DMSO); higher = less target engagement (more negative = stronger competition), active = hit call of the paper (q ≤ 0.05, log2 ratio ≤ -1)
Settings in all cases: compound concentration: 200 uM; treatment time: 3 h
USP34 = USP34 (UniProt Q70CQ2)
How it was run: (§1)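 HEK293T lysate (495 µg per sample, in Tris/CHAPS/IGEPAL buffer with protease inhibitors) was exposed in triplicate for 3 h to fragment at 200 µM or to vehicle, then to Biotin-Ahx-Ub-VS at 0.5 µM final for 1 h. Labelled DUBs were enriched on NeutrAvidin, digested with LysC and trypsin, and analysed by diaPASEF LC-MS/MS. Spectronaut label-free quantities were normalised to the global median, and values are average log2 ratios of fragment over vehicle from an unpaired t-test. Only proteins with ≥2 unique peptides were used.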

USP36 = target: T1, USP36 (UniProt Q9P275)
T1 sequence (whole entry): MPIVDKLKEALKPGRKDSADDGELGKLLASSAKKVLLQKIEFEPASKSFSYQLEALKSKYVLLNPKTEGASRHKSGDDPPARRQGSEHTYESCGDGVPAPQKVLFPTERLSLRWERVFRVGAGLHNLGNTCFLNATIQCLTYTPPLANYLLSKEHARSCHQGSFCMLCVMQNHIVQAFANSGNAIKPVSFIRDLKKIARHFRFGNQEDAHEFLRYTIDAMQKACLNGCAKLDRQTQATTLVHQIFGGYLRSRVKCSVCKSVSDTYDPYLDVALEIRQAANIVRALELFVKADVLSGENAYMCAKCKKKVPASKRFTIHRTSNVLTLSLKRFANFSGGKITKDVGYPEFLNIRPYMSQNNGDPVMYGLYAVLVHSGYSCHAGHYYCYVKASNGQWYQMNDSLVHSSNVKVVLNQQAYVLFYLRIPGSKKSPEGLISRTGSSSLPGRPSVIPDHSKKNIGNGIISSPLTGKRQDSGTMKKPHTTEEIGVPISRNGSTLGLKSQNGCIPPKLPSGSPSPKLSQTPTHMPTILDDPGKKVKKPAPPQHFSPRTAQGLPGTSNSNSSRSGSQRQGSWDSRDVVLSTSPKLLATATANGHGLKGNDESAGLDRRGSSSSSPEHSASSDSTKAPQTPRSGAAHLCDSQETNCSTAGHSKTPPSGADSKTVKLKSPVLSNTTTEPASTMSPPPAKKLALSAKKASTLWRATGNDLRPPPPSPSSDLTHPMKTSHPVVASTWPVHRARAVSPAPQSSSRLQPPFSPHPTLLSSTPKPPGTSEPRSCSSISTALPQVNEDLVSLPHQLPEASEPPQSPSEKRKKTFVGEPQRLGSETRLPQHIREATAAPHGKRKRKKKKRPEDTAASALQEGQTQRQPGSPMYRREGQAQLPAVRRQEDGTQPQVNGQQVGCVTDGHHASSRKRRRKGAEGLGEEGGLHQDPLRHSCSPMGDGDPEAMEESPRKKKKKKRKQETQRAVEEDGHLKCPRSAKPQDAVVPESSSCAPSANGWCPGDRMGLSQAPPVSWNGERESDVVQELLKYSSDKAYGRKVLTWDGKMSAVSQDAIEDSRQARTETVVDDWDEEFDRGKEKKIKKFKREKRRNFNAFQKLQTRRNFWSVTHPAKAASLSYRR
How it was run: as §1

USP38 = target: T2, USP38 (UniProt Q8NB14)
T2 sequence (whole entry): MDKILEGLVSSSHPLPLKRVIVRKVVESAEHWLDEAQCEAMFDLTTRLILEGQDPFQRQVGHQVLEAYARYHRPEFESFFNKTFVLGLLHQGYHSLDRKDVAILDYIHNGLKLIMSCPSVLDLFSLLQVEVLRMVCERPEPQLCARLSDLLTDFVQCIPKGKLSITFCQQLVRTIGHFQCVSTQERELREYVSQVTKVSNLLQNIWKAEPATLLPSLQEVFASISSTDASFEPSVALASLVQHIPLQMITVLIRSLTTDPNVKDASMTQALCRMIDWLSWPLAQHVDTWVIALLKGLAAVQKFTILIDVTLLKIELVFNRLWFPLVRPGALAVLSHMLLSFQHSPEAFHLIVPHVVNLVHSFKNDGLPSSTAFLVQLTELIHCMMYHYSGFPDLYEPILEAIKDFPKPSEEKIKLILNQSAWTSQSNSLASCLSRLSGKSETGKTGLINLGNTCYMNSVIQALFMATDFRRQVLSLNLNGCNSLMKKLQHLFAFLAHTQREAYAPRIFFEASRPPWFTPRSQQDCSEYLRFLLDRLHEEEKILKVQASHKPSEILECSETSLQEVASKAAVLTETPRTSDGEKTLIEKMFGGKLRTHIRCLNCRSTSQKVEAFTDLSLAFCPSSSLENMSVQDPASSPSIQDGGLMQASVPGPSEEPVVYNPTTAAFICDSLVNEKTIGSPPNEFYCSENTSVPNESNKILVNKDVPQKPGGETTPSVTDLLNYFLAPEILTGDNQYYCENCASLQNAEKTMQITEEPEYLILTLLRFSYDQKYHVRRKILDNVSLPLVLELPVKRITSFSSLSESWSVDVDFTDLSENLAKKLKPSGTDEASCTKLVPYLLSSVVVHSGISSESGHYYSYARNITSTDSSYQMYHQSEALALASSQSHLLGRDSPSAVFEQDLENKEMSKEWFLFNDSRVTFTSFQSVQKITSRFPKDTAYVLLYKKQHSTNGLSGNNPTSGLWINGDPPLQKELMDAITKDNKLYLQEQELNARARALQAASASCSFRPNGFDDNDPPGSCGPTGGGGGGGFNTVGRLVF
How it was run: as §1

USP39 = target: T3, USP39 (UniProt Q53GS9)
T3 sequence (whole entry): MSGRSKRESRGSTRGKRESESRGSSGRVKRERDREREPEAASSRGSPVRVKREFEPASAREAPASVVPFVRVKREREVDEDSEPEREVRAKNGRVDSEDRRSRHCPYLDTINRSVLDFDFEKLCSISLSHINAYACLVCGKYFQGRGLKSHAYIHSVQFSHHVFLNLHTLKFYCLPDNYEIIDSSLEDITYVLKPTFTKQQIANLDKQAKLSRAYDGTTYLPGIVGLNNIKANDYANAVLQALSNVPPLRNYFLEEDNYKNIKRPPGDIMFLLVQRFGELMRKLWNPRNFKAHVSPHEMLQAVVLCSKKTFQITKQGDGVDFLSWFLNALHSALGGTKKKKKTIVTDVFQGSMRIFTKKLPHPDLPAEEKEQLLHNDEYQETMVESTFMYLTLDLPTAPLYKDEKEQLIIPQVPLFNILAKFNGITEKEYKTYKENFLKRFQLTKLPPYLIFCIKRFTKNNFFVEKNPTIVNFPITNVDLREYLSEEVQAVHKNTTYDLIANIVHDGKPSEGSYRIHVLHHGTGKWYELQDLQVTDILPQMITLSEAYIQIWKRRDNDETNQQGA
How it was run: as §1

USP4 = target: T4, USP4 (UniProt Q13107)
T4 sequence (whole entry): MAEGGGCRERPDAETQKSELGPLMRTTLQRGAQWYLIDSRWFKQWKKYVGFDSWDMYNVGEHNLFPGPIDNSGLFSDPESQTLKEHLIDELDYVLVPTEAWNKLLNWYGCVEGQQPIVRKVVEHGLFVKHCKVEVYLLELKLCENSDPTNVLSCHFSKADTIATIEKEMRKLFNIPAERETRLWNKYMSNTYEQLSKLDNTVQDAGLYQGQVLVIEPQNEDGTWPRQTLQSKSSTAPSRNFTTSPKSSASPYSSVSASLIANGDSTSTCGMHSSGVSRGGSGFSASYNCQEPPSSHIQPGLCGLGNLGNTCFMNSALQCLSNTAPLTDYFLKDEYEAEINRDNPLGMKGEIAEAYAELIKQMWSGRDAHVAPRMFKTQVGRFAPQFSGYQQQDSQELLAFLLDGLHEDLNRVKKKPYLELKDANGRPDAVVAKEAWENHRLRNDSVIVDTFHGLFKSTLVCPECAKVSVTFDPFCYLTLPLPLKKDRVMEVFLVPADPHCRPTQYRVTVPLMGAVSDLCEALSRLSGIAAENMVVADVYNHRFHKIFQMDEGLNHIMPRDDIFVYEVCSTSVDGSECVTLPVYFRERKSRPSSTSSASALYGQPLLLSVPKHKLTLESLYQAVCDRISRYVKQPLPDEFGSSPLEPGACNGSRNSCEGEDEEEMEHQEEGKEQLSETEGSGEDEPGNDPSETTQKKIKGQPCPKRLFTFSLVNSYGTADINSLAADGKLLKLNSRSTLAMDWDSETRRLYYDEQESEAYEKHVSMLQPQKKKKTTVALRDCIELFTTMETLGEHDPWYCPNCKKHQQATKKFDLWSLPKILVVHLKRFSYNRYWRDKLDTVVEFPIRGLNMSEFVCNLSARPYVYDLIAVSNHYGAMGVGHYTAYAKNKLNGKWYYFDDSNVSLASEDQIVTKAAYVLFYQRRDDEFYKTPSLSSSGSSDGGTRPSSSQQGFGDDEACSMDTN
How it was run: as §1

Measured: log2 ratio of Biotin-Ahx-Ub-VS probe labelling

Sequence of USP34 (Q70CQ2 whole entry, the tested form may be a part): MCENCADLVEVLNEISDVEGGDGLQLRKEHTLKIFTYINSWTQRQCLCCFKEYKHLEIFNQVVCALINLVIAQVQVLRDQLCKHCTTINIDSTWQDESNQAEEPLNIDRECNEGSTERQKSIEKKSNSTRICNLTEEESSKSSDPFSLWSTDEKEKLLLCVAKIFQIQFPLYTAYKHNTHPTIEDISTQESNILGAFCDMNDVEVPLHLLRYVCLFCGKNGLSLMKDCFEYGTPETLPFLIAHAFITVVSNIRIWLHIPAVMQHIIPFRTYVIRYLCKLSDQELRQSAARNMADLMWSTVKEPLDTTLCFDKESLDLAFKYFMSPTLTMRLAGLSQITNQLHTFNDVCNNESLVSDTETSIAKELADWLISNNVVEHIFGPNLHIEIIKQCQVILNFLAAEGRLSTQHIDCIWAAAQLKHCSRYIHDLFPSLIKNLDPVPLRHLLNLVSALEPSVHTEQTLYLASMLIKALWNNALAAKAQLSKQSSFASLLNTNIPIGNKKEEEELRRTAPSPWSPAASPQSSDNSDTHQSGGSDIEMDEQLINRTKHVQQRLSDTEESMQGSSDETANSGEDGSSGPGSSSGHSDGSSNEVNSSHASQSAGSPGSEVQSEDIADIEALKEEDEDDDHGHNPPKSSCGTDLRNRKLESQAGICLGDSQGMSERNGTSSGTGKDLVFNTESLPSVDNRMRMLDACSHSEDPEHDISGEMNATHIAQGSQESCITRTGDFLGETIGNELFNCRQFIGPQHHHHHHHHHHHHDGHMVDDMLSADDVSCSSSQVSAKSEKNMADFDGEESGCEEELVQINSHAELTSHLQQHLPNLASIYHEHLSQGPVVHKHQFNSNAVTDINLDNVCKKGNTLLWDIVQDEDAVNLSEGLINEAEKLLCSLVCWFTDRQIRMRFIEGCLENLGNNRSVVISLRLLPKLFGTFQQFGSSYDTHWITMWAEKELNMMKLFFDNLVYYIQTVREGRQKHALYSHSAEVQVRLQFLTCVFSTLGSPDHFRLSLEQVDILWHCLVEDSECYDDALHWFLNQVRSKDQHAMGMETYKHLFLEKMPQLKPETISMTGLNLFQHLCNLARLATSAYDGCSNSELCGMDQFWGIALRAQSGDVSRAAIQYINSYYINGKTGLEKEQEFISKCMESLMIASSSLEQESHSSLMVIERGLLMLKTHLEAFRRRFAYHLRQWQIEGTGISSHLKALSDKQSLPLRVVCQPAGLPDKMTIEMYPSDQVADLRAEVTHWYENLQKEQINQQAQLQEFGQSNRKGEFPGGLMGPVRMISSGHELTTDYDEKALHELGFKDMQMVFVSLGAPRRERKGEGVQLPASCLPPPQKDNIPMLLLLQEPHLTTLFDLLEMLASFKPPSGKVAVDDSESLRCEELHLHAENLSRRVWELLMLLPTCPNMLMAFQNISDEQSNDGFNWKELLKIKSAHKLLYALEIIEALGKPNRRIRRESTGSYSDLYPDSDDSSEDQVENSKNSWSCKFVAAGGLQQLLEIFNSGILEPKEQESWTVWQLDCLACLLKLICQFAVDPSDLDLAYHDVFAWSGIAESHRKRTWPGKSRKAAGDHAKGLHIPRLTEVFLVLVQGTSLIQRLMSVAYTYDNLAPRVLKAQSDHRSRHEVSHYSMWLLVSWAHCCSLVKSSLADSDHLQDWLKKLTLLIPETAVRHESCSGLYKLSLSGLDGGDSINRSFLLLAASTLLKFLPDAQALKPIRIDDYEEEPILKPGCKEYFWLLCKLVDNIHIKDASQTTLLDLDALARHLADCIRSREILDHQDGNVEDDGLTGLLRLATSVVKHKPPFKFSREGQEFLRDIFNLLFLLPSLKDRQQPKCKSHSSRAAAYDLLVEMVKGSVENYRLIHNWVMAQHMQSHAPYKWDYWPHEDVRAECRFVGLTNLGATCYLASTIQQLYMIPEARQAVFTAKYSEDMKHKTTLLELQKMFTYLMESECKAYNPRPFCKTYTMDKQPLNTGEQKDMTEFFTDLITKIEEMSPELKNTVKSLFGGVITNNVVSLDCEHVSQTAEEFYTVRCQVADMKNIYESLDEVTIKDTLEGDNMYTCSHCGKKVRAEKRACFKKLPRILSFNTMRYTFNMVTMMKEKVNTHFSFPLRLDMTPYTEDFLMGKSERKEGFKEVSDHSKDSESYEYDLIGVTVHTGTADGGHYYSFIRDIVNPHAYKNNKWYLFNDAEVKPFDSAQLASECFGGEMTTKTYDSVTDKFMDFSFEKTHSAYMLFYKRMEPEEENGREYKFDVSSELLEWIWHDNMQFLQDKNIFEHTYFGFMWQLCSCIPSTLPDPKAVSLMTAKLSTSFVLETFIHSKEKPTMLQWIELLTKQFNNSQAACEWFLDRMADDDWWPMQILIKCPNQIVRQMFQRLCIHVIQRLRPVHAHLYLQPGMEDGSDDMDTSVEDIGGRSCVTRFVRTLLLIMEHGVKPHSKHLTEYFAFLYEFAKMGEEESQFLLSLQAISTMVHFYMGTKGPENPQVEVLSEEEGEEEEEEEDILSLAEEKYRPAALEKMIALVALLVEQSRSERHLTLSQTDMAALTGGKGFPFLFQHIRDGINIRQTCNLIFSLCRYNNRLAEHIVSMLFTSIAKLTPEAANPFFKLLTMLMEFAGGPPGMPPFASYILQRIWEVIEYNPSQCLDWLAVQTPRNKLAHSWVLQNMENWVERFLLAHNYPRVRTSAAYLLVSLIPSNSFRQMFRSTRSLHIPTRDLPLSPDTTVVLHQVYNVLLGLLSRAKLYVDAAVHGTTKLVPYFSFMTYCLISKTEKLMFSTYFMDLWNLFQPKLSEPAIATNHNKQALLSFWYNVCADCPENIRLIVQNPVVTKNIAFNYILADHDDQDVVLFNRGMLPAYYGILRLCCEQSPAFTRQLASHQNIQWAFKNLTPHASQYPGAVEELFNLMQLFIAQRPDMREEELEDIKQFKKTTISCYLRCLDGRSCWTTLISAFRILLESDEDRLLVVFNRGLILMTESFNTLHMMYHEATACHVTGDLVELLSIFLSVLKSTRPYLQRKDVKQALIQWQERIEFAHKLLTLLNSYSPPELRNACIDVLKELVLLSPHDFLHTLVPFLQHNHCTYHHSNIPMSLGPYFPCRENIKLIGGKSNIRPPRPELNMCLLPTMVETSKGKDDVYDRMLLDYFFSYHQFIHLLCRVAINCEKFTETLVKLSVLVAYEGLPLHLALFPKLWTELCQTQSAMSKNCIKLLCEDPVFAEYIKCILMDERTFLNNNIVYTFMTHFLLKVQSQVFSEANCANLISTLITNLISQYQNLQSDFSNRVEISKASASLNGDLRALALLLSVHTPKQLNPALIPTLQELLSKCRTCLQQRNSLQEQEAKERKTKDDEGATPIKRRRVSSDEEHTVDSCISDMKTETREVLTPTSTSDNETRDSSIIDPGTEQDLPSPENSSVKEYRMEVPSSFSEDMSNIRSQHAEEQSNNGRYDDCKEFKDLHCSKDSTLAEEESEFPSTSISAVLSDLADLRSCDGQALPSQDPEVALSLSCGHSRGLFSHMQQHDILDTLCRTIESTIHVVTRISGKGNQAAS

CCCn1nccc1NC(=O)CCl
inactive: USP34 -0.0454 | USP36 -0.015 | USP38 -0.241 | USP39 -0.211 | USP4 -0.159
